# Data taken from ChEMBL document CHEMBL4513216, “Probing the Open Global Health Chemical Diversity Library for Multistage-Active Starting Points for Next-Generation Antimalarials” (ACS Infect Dis, 2020).
# Among all 69,000 compounds or so, about 8,600 (12%) showed an effect of 50% or more. This is one part of a sample in which strong results are shown more often than they occur.
# Tested on: Plasmodium berghei
# Experiment: Screen against P. berghei liver stage (PbLuc), transformed with Luciferase, at 10uM
# Assay type: functional, HepG2
# Details: tested at 10 uM
row,Compound,INHIBITION
1,Cc1noc(CNc2ccccc2N2CCCCC2)n1,4.1%
2,CN(CCN1CCOC1=O)CC(=O)Nc1ccc(Cl)c(Cl)c1,37.8%
3,CN(C)C(=O)C1CN(Cc2ccsc2)Cc2ccnn2C1 (stereo not drawn),52.6%
4,COCCN1CCC2(CC1)COc1ccccc1S(=O)(=O)N(C)C2,-4.32%
5,CN1CCOC(C(=O)Nc2nc(-c3ccccc3F)n[nH]2)C1 (stereo not drawn),-35.9%
6,Cc1csc(C2(NC(=O)CCc3ccncc3)CCCC2)n1,20%
7,O=C(COc1ccccc1)NS(=O)(=O)Cc1ccccc1,11.8%
8,CO[C@H]1CN(C(=O)c2ccc3oc(C)cc3c2)C[C@@]12CCCO2,63.4%
9,Cc1cc(=O)[nH]c(-n2nc(C3CC3)cc2N)n1,68.9%
10,O=C(CCc1ccccc1)NCC1CCN(Cc2ccsc2)CC1,-11.8%
11,COC[C@]1(O)CCN(C(=O)c2ccc(CN(C)C)o2)CC1(C)C,76.5%
12,NC(=O)C1CN(C(=O)Nc2ccccc2-c2cccs2)CCO1 (stereo not drawn),57.2%
13,COCC1c2nnn(CC3CC3)c2CCN1C(=O)c1ccnnc1 (stereo not drawn),-16.2%
14,CNc1nc(C2CCCN(C(=O)C(C)(C)OC)C2)nc2c1CN(C)CC2 (stereo not drawn),-12.9%
15,c1ccc(-n2nnnc2NCc2ccc3c(c2)OCO3)cc1,64.5%
16,CCCc1nc(C)cc(N2CCC3(CCC(=O)N(C4CC4)C3)CC2)n1,-23.5%
17,O=C(CCc1ccsc1)N1CCC(N2CCNC2=O)CC1,19.5%
18,Cc1ncc(-c2ccnc(N3CCC[C@@H]3CO)n2)c(-c2cccnc2)n1,20.4%
19,CC(C)Nc1cccc(CC2CCN(S(C)(=O)=O)CC2)n1,41.2%
20,CNc1ccc(CC2CCCN(Cc3c[nH]cn3)C2)nn1 (stereo not drawn),36.9%
21,c1ccn2c(SCC3CN=C(N4CCOCC4)S3)ncc2c1 (stereo not drawn),0.705%
22,CN(C)c1nc2n(c(=O)n1)CCN2C(=O)Nc1cccc(Cl)c1,78.1%

row,Compound,INHIBITION
1,O=C(CCOc1ccccc1F)N1CCCC(n2cncn2)C1 (stereo not drawn),36.065%
2,COc1cccc(CCN2C[C@H]3CCNCC[C@H]3S2(=O)=O)c1,24.6%
3,Cc1occc1C(=O)N1C[C@@H]2CCCO[C@@H]2[C@H](NC(=O)CC2CC2)C1,62.9%
4,CCOCc1nn(C)c2c1CN(Cc1cccs1)CC2,32.1%
5,O=C(Nc1cnc(N2CCOCC2)nc1)c1ccc(C(F)(F)F)cc1,77.9%
6,Cc1sc2c(C3CCCN(S(C)(=O)=O)C3)nc(C)n2c1C (stereo not drawn),-22.6%
7,O=C(c1ccco1)N1CCO[C@@H]2CN(c3ncc(F)cn3)CC[C@@H]2C1,42.6%
8,O=S(=O)(c1cccnc1)N1CCN(CCn2ccnc2)CC1,-0.113%
9,Cc1nc(CN2CCc3nn(C)c(=O)cc3C2)oc1C,-3.7%
10,COc1ccccc1-n1c(O)cc(C)c(C#N)c1=O,39.1%
11,CCOC[C@@H]1CC[C@H]2[C@H](CCN2S(=O)(=O)Cc2ccccc2)O1,57.1%
12,O=C(C1CC1)N1CCN(Cc2ccncc2)c2ncccc2C1,5.56%
13,Cc1nc(O)c2nnn(C[C@H]3CCCN3C(=O)c3ccc(F)cc3)c2n1,8.72%
14,Cn1cnnc1CC1CCN(Cc2nn(C)c3cccc(Cl)c23)CC1,75.4%
15,CS(=O)(=O)Nc1ccn(Cc2ccc(Br)cc2)n1,49.9%
16,CC(NCc1ccncc1)c1cc2c(cc1Br)OCCO2 (stereo not drawn),53.9%
17,O=c1cc(N2CCCC2)cnn1CC(F)F,73.2%
18,NCc1cnn(-c2ccccc2C(=O)NCCc2ccncc2)c1,8.72%
19,O=C1CC2(CCN(CC3CCOC3)CC2)CN1Cc1cc(F)cc(F)c1 (stereo not drawn),46.8%
20,COc1cccc(CC(=O)N2CCC(O)(C(F)(F)F)C2)c1 (stereo not drawn),49.1%
21,CCNC(=O)[C@@H]1C[C@H](N)CN1C(=O)C1(c2ccc(OC)cc2)CCCC1,-12.7%
22,N#CC1(NC(=O)c2cc(Cl)c3c(c2)OCCCO3)CCC1,-14.2%

row,Compound,INHIBITION
1,O=C(c1ccoc1)N1CCc2ncc(Cn3cccn3)n2CC1,-3.33%
2,CCN(Cc1cccc(-c2ccncc2)c1)S(C)(=O)=O,29.6%
3,CC(C)Oc1cccc(CNC(=O)N2CCC(N3CC=CC3)C2)c1 (stereo not drawn),16.1%
4,Cc1ccc(C(=O)N(C)Cc2ccc3c(c2)OCO3)c(=O)[nH]1,17.8%
5,Cn1cc(CN2CCCCC2c2ccc(-c3cnn(C)c3)nc2)cn1 (stereo not drawn),25.8%
6,Cn1cc(CNC2CCOCC2)c(-c2cc3ccccc3o2)n1,39.6%
7,Cc1cnc2n(c1=O)CC(C(=O)NCc1ccccc1Cl)CS2 (stereo not drawn),65.9%
8,CC(=O)N1CCCC1c1nccc(C)n1 (stereo not drawn),21.6%
9,CNC(=O)[C@@H]1C[C@H]2CN(Cc3csc(C)n3)C[C@H]2N1C(C)C,42.4%
10,CC(C)NC(=O)c1cc2c(s1)CCN2C(=O)CN(C)C,8.67%
11,CN(Cc1cccs1)C(=O)CN1CCCCC1Cn1cncn1 (stereo not drawn),59.3%
12,O=C(C1CCOCC1)N1CCO[C@H]2[C@H](OCc3ccncc3)CC[C@@H]21,14.1%
13,Cc1cnn(CC2CCN(CC(O)COc3ccc(F)cc3)CC2)c1 (stereo not drawn),56.1%
14,Cc1nn(C)cc1C(=O)N1CCCn2nc(CN3CC[C@H](F)C3)cc2C1,38.5%
15,O=C1CC(c2ccc(O)cc2)c2c(c(C(=O)O)cn2-c2ccccc2)N1 (stereo not drawn),25.2%
16,CNC(=O)c1cc(C2CCCNC2)n[nH]1 (stereo not drawn),5.34%
17,Cc1cc(N(C)C)nc(C2COCCN2Cc2nccn2C)n1 (stereo not drawn),20.6%
18,CCn1cc(CNCC(c2ccc(Cl)cc2)n2cccn2)cn1 (stereo not drawn),3.58%
19,COc1ccccc1CNc1c(N2CCN(C(C)=O)CC2)c(=O)c1=O,-19.2%
20,CC(CNC(=O)c1ccc(Cl)cc1I)N1CCCC1 (stereo not drawn),17.4%
21,CC(C)CNC(=O)Nc1cccc(OCC#N)c1,-8.4%
22,Cc1ccnc(C2(C)CCCN2S(=O)(=O)c2ccccc2)n1 (stereo not drawn),45.55%

row,Compound,INHIBITION
1,Cc1nn(C)c(C)c1-c1ccc(=O)n(C(C)C(=O)NC2CCCC2)n1 (stereo not drawn),35.05%
2,Cc1nc(N)cc(C2(C)CCCNC2)n1 (stereo not drawn),32.8%
3,c1cncc(NCCNC2CCSCC2)c1,-22.8%
4,CCC(CC)NC(=O)c1nc2n(n1)-c1ccccc1S(=O)(=O)N2,-9.07%
5,CC(C)c1cc(NC(=O)CNC2CCc3nc(C(C)C)nn3C2)on1 (stereo not drawn),35.7%
6,COCCN1CC(Nc2nc(C3CCCC3)nc3c2cnn3C)CC1=O (stereo not drawn),25.1%
7,Cc1nc(-c2ccco2)ccc1C(=O)NCC(=O)N1CCCCC1,-5.65%
8,CC(C)CC(O)C1CCN(Cc2ccc(N(C)C)nc2)CC1 (stereo not drawn),10.6%
9,CC(NCc1ccccn1)c1cc2c(cc1Br)OCCO2 (stereo not drawn),47.4%
10,CCn1ncnc1CN1CCc2[nH]cnc2C1CCc1ccccc1 (stereo not drawn),1.94%
11,CCOc1ccc(Cl)c(C(=O)N2CCN(C(=O)OC)CC2)n1,-6.44%
12,CNC(=O)CN1CCO[C@H]2CN(C(=O)C3CC3)C[C@H]21,-8.85%
13,CNc1ncc(CN(C)C(=O)c2cccc(-n3cccn3)c2)cn1,25.8%
14,Cc1cnn(C2CN(Cc3nc(-c4ccccc4C)no3)C2)c1,89.5%
15,Cc1cnn(CC2CN(Cc3nc4ccccc4n3C)CCO2)c1 (stereo not drawn),-43.6%
16,Cc1ccc(N2CC3(CCN(Cc4nccn4C)C3)CC2=O)s1 (stereo not drawn),15.9%
17,Nc1cc(CCC2CN(Cc3ccc4c(c3)OCCO4)CCO2)ccn1 (stereo not drawn),69.3%
18,CC(C)c1cc(N2CCN(c3ccc(O)cc3)CC2)n2nccc2n1,26.8%
19,CCc1ccc(C(=O)N2CCCN(Cc3nccn3CC)CC2)s1,8.47%
20,CN1CC(C(=O)NCCc2ccc(Br)cc2F)CC1=O (stereo not drawn),-57%
21,CCCC1(CO)CCCN(Cc2nccs2)C1 (stereo not drawn),81.6%
22,Cc1ccc(CN2CCC3(CCC3NS(=O)(=O)c3ccccc3)CC2)o1 (stereo not drawn),-12.4%

row,Compound,INHIBITION
1,CCC1=N[C@@]2(CC[C@@H]3CN(CC4CC4)C[C@@H]32)C(=O)N1CC,7.31%
2,O=C(N1CCCCC1)N1CCCC(c2ncncc2-c2ccncc2)C1 (stereo not drawn),17.1%
3,COCCN(C)C[C@H]1C[C@H](CO)CN(C(=O)c2ccn(C)c(=O)c2)C1,11.7%
4,Cc1cnn(CC2CCCN2C(=O)CCc2cscn2)c1 (stereo not drawn),19.965%
5,CN(C)C(=O)N1CCn2c(Cn3cccn3)cnc2C1,62.5%
6,c1cnc(N2CCOC3(CCCN(c4cnccn4)C3)C2)nc1 (stereo not drawn),-13.7%
7,Cc1ccc(CCCC(=O)N2CCC(CS(N)(=O)=O)CC2)s1,-0.554%
8,CN(C)CC1(O)CCN(C(=O)c2ccc(-n3cccn3)cc2Cl)C1 (stereo not drawn),36.6%
9,COc1cn(-c2ccccc2)nc1C(=O)NCCN1CCCC(C)C1 (stereo not drawn),22.3%
10,CN(Cc1ccco1)C(=O)C1CSCN1C(=O)C1CCC1 (stereo not drawn),-16%
11,Cc1cc(NC(=O)CN2CCc3cncnc3C2)on1,43.3%
12,COc1ncc(NC(=O)c2ccco2)c(OC)n1,36.6%
13,CN(C)C(=O)c1cc(-c2ccccc2)[nH]n1,-35%
14,Cc1n[nH]c(C)c1CCC(=O)N1CCc2c(nc[nH]c2=O)C1,10.7%
15,Cc1csc(N2CCN(C(=O)C(C(C)C)n3cncn3)CC2)n1 (stereo not drawn),17.4%
16,Cc1c(NC(=O)NC(C)CCO)cccc1OC1CCCC1 (stereo not drawn),-16.9%
17,O=S1(=O)CCN2C(=N1)Oc1ccc(S(=O)(=O)N3CCCC3)cc12,86.6%
18,Cc1nc(-c2cc(C(=O)N3CCCN(C)CC3)c3ccccn23)cn1C,21.7%
19,CSc1ccc(CNC(=O)NCC(O)c2cccc(F)c2)cc1 (stereo not drawn),19.6%
20,Cc1nccn1C1CCCN(C(=O)C2=NN(C)C(=O)CC2)C1 (stereo not drawn),51.6%
